From paper PMC11006913 come the findings set out here.

Where a chain is given by its changes, count along the chain named.

What all share (assay): PBM; 200 nM protein, PBS
Holding throughout (details): dsDNA, one strand shown

For test [1], the target named is CRX (Homo sapiens, UniProt O43186 26-111).
Test [2] addresses T1, VENTX (Homo sapiens, UniProt O95231 78-163, R121Q).
T1 sequence: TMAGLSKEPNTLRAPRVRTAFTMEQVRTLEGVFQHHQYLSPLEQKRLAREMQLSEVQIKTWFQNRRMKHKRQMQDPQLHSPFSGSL

Test [3] concerns the target T2, VENTX (Homo sapiens, UniProt O95231 78-163, Y115F).
T2 sequence: T1 sequence with Y38F, Q44R

In test [4] the target is CRX (Homo sapiens, UniProt O43186 26-111, E42D).
In test [5] the target is VAX1 (Homo sapiens, UniProt Q5SQQ9 86-172).
Test [6] deals with VAX1 (Homo sapiens, UniProt Q5SQQ9 86-172, T142I).
In test [7] the target is CRX (Homo sapiens, UniProt O43186 26-111, R41L).
Test [8] addresses VAX1 (Homo sapiens, UniProt Q5SQQ9 86-172, K157R).
Test [9] concerns the target HOXB9 (Homo sapiens, UniProt P17482 171-250, T197M).
The target in test [10] is HOXC9 (Homo sapiens, UniProt P31274 178-260, K195R).
Test [11] addresses HOXA7 (Homo sapiens, UniProt P31268 116-202).
Test [12] concerns the target T3, PAX4 (Homo sapiens, UniProt O43316 9-242, R200K).
T3 sequence: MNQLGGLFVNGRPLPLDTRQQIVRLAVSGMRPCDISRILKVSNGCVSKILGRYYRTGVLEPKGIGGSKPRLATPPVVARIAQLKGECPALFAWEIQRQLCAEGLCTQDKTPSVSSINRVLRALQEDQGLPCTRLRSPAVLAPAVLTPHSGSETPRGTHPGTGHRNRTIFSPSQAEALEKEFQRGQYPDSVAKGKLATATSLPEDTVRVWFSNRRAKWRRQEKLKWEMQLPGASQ

Test [13] has as its target T4, PAX4 (Homo sapiens, UniProt O43316 9-242).
T4 sequence: T3 sequence with K192R

For test [14], the target named is HOXB6 (Homo sapiens, UniProt P17509 132-218, K202E).
Test [15] deals with HOXB9 (Homo sapiens, UniProt P17482 171-250).
For test [16], the target named is HOXC9 (Homo sapiens, UniProt P31274 178-260).
In test [17] the target is ALX3 (Homo sapiens, UniProt O95076 139-225, N203Q).
In a further test the target is HOXD13 (Homo sapiens, UniProt P35453 263-343, T313R).
Test [18] addresses T5, PAX4 (Homo sapiens, UniProt O43316 9-242, R200Q).
T5 sequence: T3 sequence with K192Q

The target of test [19] is HOXC9 (Homo sapiens, UniProt P31274 178-260, R193K).
In test [20] the target is T6, PAX4 (Homo sapiens, UniProt O43316 9-242, F177V).
T6 sequence: T3 sequence with F169V, K192R

Another test has as its target HOXC10 (Homo sapiens, UniProt Q9NYD6 254-340, K271E).
The target in test [21] is T7, PAX4 (Homo sapiens, UniProt O43316 9-242, F177Y).
T7 sequence: T3 sequence with F169Y, K192R

In test [22] the target is HESX1 (Homo sapiens, UniProt Q9UBX0 95-180, R109Q).
Test [23] concerns the target HOXB9 (Homo sapiens, UniProt P17482 171-250, R186Q).
Test [24] concerns the target HOXC9 (Homo sapiens, UniProt P31274 178-260, R222W).
The target in test [25] is HESX1 (Homo sapiens, UniProt Q9UBX0 95-180, F115L).
Test [26] addresses T8, PAX4 (Homo sapiens, UniProt O43316 9-242, R227W).
T8 sequence: T3 sequence with K192R, R219W

Test [27] addresses HOXA7 (Homo sapiens, UniProt P31268 116-202, W177C).
Test [28] deals with ALX3 (Homo sapiens, UniProt O95076 139-225, N203S).
In test [29] the target is HOXB6 (Homo sapiens, UniProt P17509 132-218).
Chain of HOXB6 (Homo sapiens, UniProt P17509 132-218) (P17509 132-218): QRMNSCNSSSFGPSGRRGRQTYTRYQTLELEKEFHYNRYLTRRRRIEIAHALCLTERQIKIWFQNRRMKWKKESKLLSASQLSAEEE

Chain of CRX (Homo sapiens, UniProt O43186 26-111) (O43186 26-111): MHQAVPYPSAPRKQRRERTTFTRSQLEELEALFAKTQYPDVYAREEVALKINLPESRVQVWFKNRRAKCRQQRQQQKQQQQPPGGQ
Chain of CRX (Homo sapiens, UniProt O43186 26-111, R41L) (O43186 26-111 R41L): as the sequence (O43186 26-111) above, with R16L counted along it
Chain of CRX (Homo sapiens, UniProt O43186 26-111, E42D) (O43186 26-111 E42D): as the sequence (O43186 26-111) above, with E17D counted along it
Chain of HOXB9 (Homo sapiens, UniProt P17482 171-250, R186Q) (P17482 171-250 R186Q): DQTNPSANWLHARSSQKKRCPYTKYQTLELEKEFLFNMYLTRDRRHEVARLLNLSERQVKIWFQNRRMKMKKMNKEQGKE
Chain of VAX1 (Homo sapiens, UniProt Q5SQQ9 86-172, T142I) (Q5SQQ9 86-172 T142I): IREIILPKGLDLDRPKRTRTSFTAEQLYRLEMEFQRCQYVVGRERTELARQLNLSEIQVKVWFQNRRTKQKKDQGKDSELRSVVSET
Chain of HOXC9 (Homo sapiens, UniProt P31274 178-260, R193K) (P31274 178-260 R193K): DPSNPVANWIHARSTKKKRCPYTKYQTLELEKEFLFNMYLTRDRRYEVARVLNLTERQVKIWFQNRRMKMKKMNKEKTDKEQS
Chain of HOXA7 (Homo sapiens, UniProt P31268 116-202) (P31268 116-202): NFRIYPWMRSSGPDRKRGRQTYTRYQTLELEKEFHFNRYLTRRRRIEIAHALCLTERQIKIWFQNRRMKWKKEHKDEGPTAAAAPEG
Chain of HOXB6 (Homo sapiens, UniProt P17509 132-218, K202E) (P17509 132-218 K202E): as the sequence (P17509 132-218) above, with K71E counted along it
Chain of HOXC10 (Q9NYD6 254-340 K271E): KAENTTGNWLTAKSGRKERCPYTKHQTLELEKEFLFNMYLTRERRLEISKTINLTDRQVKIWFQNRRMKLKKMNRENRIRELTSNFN
Chain of HOXC9 (Homo sapiens, UniProt P31274 178-260, K195R) (P31274 178-260 K195R): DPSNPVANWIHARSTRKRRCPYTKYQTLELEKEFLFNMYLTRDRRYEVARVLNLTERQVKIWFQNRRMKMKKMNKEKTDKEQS
Chain of HOXC9 (Homo sapiens, UniProt P31274 178-260, R222W) (P31274 178-260 R222W): as the sequence (P31274 178-260 R193K) above, with K16R, R45W counted along it
Chain of HESX1 (Homo sapiens, UniProt Q9UBX0 95-180, R109Q) (Q9UBX0 95-180 R109Q): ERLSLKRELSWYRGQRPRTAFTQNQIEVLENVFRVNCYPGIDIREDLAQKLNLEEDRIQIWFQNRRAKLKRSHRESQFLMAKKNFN
Chain of HOXB9 (Homo sapiens, UniProt P17482 171-250, T197M) (P17482 171-250 T197M): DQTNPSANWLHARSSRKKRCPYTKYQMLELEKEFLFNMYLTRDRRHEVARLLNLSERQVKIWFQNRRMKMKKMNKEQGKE
Chain of ALX3 (Homo sapiens, UniProt O95076 139-225, N203S) (O95076 139-225 N203S): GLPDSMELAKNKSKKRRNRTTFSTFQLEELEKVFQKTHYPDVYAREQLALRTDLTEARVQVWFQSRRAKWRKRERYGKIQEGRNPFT
Chain of HOXA7 (Homo sapiens, UniProt P31268 116-202, W177C) (P31268 116-202 W177C): as the sequence (P31268 116-202) above, with W62C counted along it
Chain of HOXB9 (Homo sapiens, UniProt P17482 171-250) (P17482 171-250): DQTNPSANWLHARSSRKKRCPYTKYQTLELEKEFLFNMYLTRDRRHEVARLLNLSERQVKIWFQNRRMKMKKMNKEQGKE
Chain of HESX1 (Homo sapiens, UniProt Q9UBX0 95-180, F115L) (Q9UBX0 95-180 F115L): as the sequence (Q9UBX0 95-180 R109Q) above, with Q15R, F21L counted along it
Chain of HOXC9 (Homo sapiens, UniProt P31274 178-260) (P31274 178-260): as the sequence (P31274 178-260 R193K) above, with K16R counted along it
Chain of VAX1 (Homo sapiens, UniProt Q5SQQ9 86-172, K157R) (Q5SQQ9 86-172 K157R): as the sequence (Q5SQQ9 86-172 T142I) above, with I57T, K72R counted along it
Chain of ALX3 (Homo sapiens, UniProt O95076 139-225, N203Q) (O95076 139-225 N203Q): as the sequence (O95076 139-225 N203S) above, with S65Q counted along it
Chain of VAX1 (Homo sapiens, UniProt Q5SQQ9 86-172) (Q5SQQ9 86-172): as the sequence (Q5SQQ9 86-172 T142I) above, with I57T counted along it
Chain of HOXD13 (P35453 263-343 T313R): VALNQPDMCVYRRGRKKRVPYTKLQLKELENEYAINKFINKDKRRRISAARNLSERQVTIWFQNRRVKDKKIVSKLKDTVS

On to ACAGATTA, for which the binding signal was 12.8 upbm affinity estimate (log intensity, higher = more binding, comparable within an allelic series) with CRX [1]; 10.5 upbm affinity estimate (log intensity, higher = more binding, comparable within an allelic series) with VENTX [2]; 10.5 upbm affinity estimate (log intensity, higher = more binding, comparable within an allelic series) in the test with VENTX [3]; 12.7 upbm affinity estimate (log intensity, higher = more binding, comparable within an allelic series) in the test with CRX [4]; 10 upbm affinity estimate (log intensity, higher = more binding, comparable within an allelic series) with VAX1 [5]; 9.28 upbm affinity estimate (log intensity, higher = more binding, comparable within an allelic series) with VAX1 [6]. Besides, the binding signal with CRX [7] was 12.6 upbm affinity estimate (log intensity, higher = more binding, comparable within an allelic series); in the test with VAX1 [8], 9.72 upbm affinity estimate (log intensity, higher = more binding, comparable within an allelic series).
For TAATCTGA, the binding signal was 12.9 upbm affinity estimate (log intensity, higher = more binding, comparable within an allelic series) with CRX [1]; 10.3 upbm affinity estimate (log intensity, higher = more binding, comparable within an allelic series) with VENTX [2]; 12.8 upbm affinity estimate (log intensity, higher = more binding, comparable within an allelic series) in the test with CRX [4]; 12.6 upbm affinity estimate (log intensity, higher = more binding, comparable within an allelic series) with CRX [7].
Take ATATTAAT: the binding signal with CRX [1] is 11.6 upbm affinity estimate (log intensity, higher = more binding, comparable within an allelic series); in the test with HOXB9 [9] it was 10.2 upbm affinity estimate (log intensity, higher = more binding, comparable within an allelic series); in the test with HOXC9 [10], 12.5 upbm affinity estimate (log intensity, higher = more binding, comparable within an allelic series); in the test with HOXA7 [11], 11.2 upbm affinity estimate (log intensity, higher = more binding, comparable within an allelic series); with PAX4 [12], 11.7 upbm affinity estimate (log intensity, higher = more binding, comparable within an allelic series); with PAX4 [13] it was 12.1 upbm affinity estimate (log intensity, higher = more binding, comparable within an allelic series). The binding signal is 10.1 upbm affinity estimate (log intensity, higher = more binding, comparable within an allelic series) with HOXB6 [14]; 11.8 upbm affinity estimate (log intensity, higher = more binding, comparable within an allelic series) with HOXB9 [15]; 11.5 upbm affinity estimate (log intensity, higher = more binding, comparable within an allelic series) with CRX [4]; 12.5 upbm affinity estimate (log intensity, higher = more binding, comparable within an allelic series) in the test with HOXC9 [16]; 8.63 upbm affinity estimate (log intensity, higher = more binding, comparable within an allelic series) in the test with ALX3 [17]; 10.8 upbm affinity estimate (log intensity, higher = more binding, comparable within an allelic series) with HOXD13. Also, the binding signal is 11.9 upbm affinity estimate (log intensity, higher = more binding, comparable within an allelic series) in the test with PAX4 [18]; 12.5 upbm affinity estimate (log intensity, higher = more binding, comparable within an allelic series) with HOXC9 [19]; 10.7 upbm affinity estimate (log intensity, higher = more binding, comparable within an allelic series) in the test with PAX4 [20]; 11.8 upbm affinity estimate (log intensity, higher = more binding, comparable within an allelic series) with HOXC10; 11 upbm affinity estimate (log intensity, higher = more binding, comparable within an allelic series) in the test with PAX4 [21]; 8.59 upbm affinity estimate (log intensity, higher = more binding, comparable within an allelic series) in the test with HESX1 [22]. In addition, the binding signal with HOXB9 [23] is 11.5 upbm affinity estimate (log intensity, higher = more binding, comparable within an allelic series); with HOXC9 [24], 11.1 upbm affinity estimate (log intensity, higher = more binding, comparable within an allelic series); with HESX1 [25] it was 8.13 upbm affinity estimate (log intensity, higher = more binding, comparable within an allelic series); in the test with PAX4 [26] it was 11 upbm affinity estimate (log intensity, higher = more binding, comparable within an allelic series); with HOXA7 [27] it was 9 upbm affinity estimate (log intensity, higher = more binding, comparable within an allelic series); in the test with CRX [7], 11 upbm affinity estimate (log intensity, higher = more binding, comparable within an allelic series). For the same sequence, the binding signal in the test with ALX3 [28] is 8.74 upbm affinity estimate (log intensity, higher = more binding, comparable within an allelic series); with HOXB6 [29], 11.8 upbm affinity estimate (log intensity, higher = more binding, comparable within an allelic series).
